Values joined by “and” are separate entries in the source; they are usually repeats but may differ in a detail not shown here. Equal values may be shown once. Records with an inconclusive call do not appear. Active and inactive are the calls of the source. Calls come from the whole dose curve; as a rule, active = well fitted inhibition curve with a large enough effect in the signal ratio in the repeat runs; inconclusive = weak or mixed curves, or effect the other way; inactive = flat fitted curve, though single readings scatter; the % refers to the signal ratio.
% is set by controls: 0 for no effect and ±100 for the full control effect; potency is the fitted concentration of half-maximal effect.

The assay is described as follows: qHTS assay for small molecule disruptors of the mitochondrial membrane potential (AID 720635). The note with it: HepG2 mitochondrial membrane potential, Mito-MPS dye ratio; series mostly up to 83.2 µM; ratio activity, negative = MMP loss: at the top concentration. The source says:
U.S. Tox21 Program National Center for Advancing Translational Sciences [NCATS] NIH Chemical Genomics Center [NCGC] U.S. Environmental Protection Agency [EPA] National Institutes of Environmental Health Sciences [NIEHS] National Toxicology Program [NTP] U.S. Food and Drug Administration [FDA] Tox21 Assay Overview: Mitochondrial membrane potential (MMP), one of the parameters for mitochondrial function, is generated by mitochondrial electron transport chain that creates an electrochemical gradient by a series of redox reactions. This gradient drives the synthesis of ATP, a crucial molecule for various cellular processes. Measuring MMP in living cells is commonly used to assess the effect of chemicals on mitochondrial function. […] The dye accumulates in the mitochondria of healthy cells as aggregates, with red fluorescence. The mitochondrial potential collapses and the dye can no longer accumulate in the mitochondria and remains in the cytoplasm in monomers, with green fluorescence.
Tox21 Assay Protocol Summary: 2,000 HepG2 cells in 5 uL/well were dispensed into black, clear-bottom 1536-well plates using a Multidrop Combi (Thermo Scientific) dispenser. The assay plates were incubated overnight at 37C to allow cells to attach to the wells, followed by the transfer of 23 nL compound or DMSO vehicle by a pin tool (Kalypsys). The plates were incubated for 1 hr at 37C and 5% CO2, followed by the addition of 5 uL of 2X Mito-MPS dye (BD Biosciences) into each well using Flying Reagent Dispenser (Aurora Discovery) and then following 30 min incubation at 37C. Fluorescence intensity (490nm excitation and 535nm emission for monomers; and 540nm excitation and 590nm emissions for aggregates) was measured using an Envision plate reader.
As to `O=Cc1cc(O)ccc1Br`, the Potency is 62 µM (active).
Regarding `C/C=C1/C(=O)C[C@H]2[C@@H]3CCC4=CC(=O)CC[C@]4(C)[C@H]3CC[C@]12C`, the “ratio activity, negative = MMP loss” value was -6.68% (inactive).
`C=C(C)C(=O)OCC(O)COc1ccc(C(C)(C)c2ccc(OCC(O)COC(=O)C(=C)C)cc2)cc1` (stereo not given): the Potency was 5.45 µM (active).
`Cc1cc(N)c(S(=O)(=O)O)cc1Cl`: the “ratio activity, negative = MMP loss” value is -12.6% [at 95.3 µM] (inactive).
As for `OCc1c[nH]c2ccccc12`, the Potency is 24.3 µM (active).
Consider `CCOc1ccc2nc3cc(N)ccc3c(N)c2c1`, for which the Potency is 2.66 µM (active).
For the compound `N#CSc1ccc(N)c([N+](=O)[O-])c1`, the Potency is 61.5 µM (active).
With `Cc1c(C)c2c(c(C)c1O)CCC(C)(COc1ccc(CC3SC(=O)NC3=O)cc1)O2` (stereo not given), the Potency was 9.44 µM (active) and 10.9 µM (active).
`CC(=O)N1CCN(c2ccc(OC[C@H]3CO[C@](Cn4ccnc4)(c4ccc(Cl)cc4Cl)O3)cc2)CC1`: the Potency was 4.86 µM (active).
For `Cc1cc(O)c(C(C)(C)C)cc1Sc1cc(C(C)(C)C)c(O)cc1C`, the Potency was 0.768 µM (active).
In the case of `Nc1c2ccccc2nc2ccccc12`, the Potency is 11.9 µM (active) and 4.27 µM (active).
In the case of `Cc1[nH]nc2c1N=C(c1ccccc1Cl)c1cc([N+](=O)[O-])ccc1N2`, the Potency was 3.06 µM (active).
On the same count and under the same terms, the value for `CCCC(C)c1ccccc1O` (stereo not given) was 30.6 µM (active).
With `CCCCCCCCCCCCCCCCCC[N+](C)(C)C`, the Potency was 48.7 µM (active).
On to `Oc1cccc(-c2c3nc(c(-c4cccc(O)c4)c4ccc([nH]4)c(-c4cccc(O)c4)c4nc(c(-c5cccc(O)c5)c5ccc2[nH]5)CC4)C=C3)c1`, for which the Potency was 26.6 µM (active).
For the compound `Cc1cc2c(cc1C(F)(F)F)N(C(=O)Nc1ccc(Oc3cccnc3C)nc1)CC2`, the Potency was 12.4 µM (active).
As to `CCCCCCCCS(=O)C(C)Cc1ccc2c(c1)OCO2` (stereo not given), the “ratio activity, negative = MMP loss” value is -27.6% [at 95.3 µM] (inactive).
Take `Cc1ccc(O)c(C(C)(C)C)c1`: the Potency is 5.44 µM (active) and 27.3 µM (active).
In the case of `O=CC=C(c1ccccc1)c1ccccc1`, the Potency was 30.9 µM (active).
On to `O=C(OCC1CO1)C1CCCCC1C(=O)OCC1CO1` (stereo not given), for which the “ratio activity, negative = MMP loss” value is 19.6% (inactive).
With `COC(=O)C1=C(C)NC(C)=C(C(=O)OCC(C)C)C1c1ccccc1[N+](=O)[O-]` (stereo not given), the Potency was 11.9 µM (active) and 43.3 µM (active).
For the compound `CCOC(=O)O[C@]1(C(=O)OCCl)CC[C@H]2[C@@H]3CCC4=CC(=O)C=C[C@]4(C)[C@H]3[C@@H](O)C[C@@]21C`, the “ratio activity, negative = MMP loss” value is -11.4% (inactive).
With `O=S1(=O)CC(Cl)(Cl)C(Cl)(Cl)C1`, the Potency is 12.2 µM (active).
In the case of `CCCCCCCCCCCCCCCC[N+](C)(C)CCN(Cc1ccc(OC)cc1)c1ncccn1`, the Potency was 11.4 µM (active).
Regarding `N=C1C=CC(=C(c2ccc(N)cc2)c2ccc(N)cc2)C=C1`, the Potency was 0.0611 µM (active).
Consider `C[C@H](CCC(=O)O)[C@H]1CC[C@H]2[C@@H]3CC[C@@H]4C[C@H](O)CC[C@]4(C)[C@H]3CC[C@]12C`, for which the Potency was 60.9 µM (active).
In the case of `O=c1[nH]sc2ccccc12`, the Potency was 27.3 µM (active).
Still for that read-out and setting: the value for `Oc1ccc2cc(SSc3ccc4cc(O)ccc4c3)ccc2c1` was 38.6 µM (active) and 24.3 µM (active).
Consider `CNC(=O)c1ccccc1`, for which the “ratio activity, negative = MMP loss” value was -6.52% (inactive).
In the case of `CCCCc1oc2ccc(NS(C)(=O)=O)cc2c1C(=O)c1ccc(OCCCN(CCCC)CCCC)cc1`, the Potency is 9.44 µM (active).
Take `CC(=O)SC[C@@H](Cc1ccccc1)C(=O)NCC(=O)OCc1ccccc1`: the “ratio activity, negative = MMP loss” value was -14.6% [at 39.1 µM] (inactive).
As to `O=C(Nc1ccc(Oc2ccc(Cl)cc2)c(Cl)c1)c1cc(I)cc(I)c1O`, the Potency is 2.37 µM (active).
With `C[n+]1cc2c3c(ccc2c2ccc4cc5c(cc4c21)OCO5)OCO3`, the Potency is 8.41 µM (active).
As to `CCCCCCCC/C=C/CCCCCCCC1=NCCN1CCO`, the Potency was 54.5 µM (active).
`CCCC(c1cc(C(C)(C)C)c(O)cc1C)c1cc(C(C)(C)C)c(O)cc1C`: the Potency was 3.9 µM (active).
Same read-out and setting: the value for `N=C1N=C(N)c2cc3ccccc3cc21` was 3.06 µM (active); that for `Oc1ccc(N=Nc2ccccc2)cc1` was 3.1 µM (active).
For `Oc1ccc(C2(c3ccc(O)cc3)CC3CC2C2CCCC32)cc1` (stereo not given), the Potency is 33 µM (active).
`CC(C)OC(=O)c1cc2c(OCC(O)CNC(C)(C)C)cccc2[nH]1` (stereo not given): the “ratio activity, negative = MMP loss” value is -15% (inactive).
For `Oc1c(Cl)cc(Cl)c2cccnc12`, the Potency is 10.6 µM (active).

The values above are taken from PubChem BioAssay (Tox21).
